Records with an inconclusive call do not appear. Active and inactive are the calls of the source. The call rests on the fitted dose curve.
Experiment: qHTS for Inhibitors of Cell Surface uPA Generation: Wild-type Protective Antigen (WT-PrAg) Counterscreen for Cherry-picked Compounds; further: 0% is about no effect
Conditions: cells, WT protective antigen toxicity counterscreen; series mostly up to 115 µM; activity (protection): at the top concentration

| SMILES | activity (protection) |
| --- | --- |
| COc1ccccc1NC(=O)Cn1ncc2c1-c1ccccc1OC2 | -0.171% (inactive) |
| C[C@@H](CSc1ccccc1)CN1CC[C@H](O)CCC1=O | 0.0232% (inactive) |
| COc1ccc(CCN=c2c([N+](=O)[O-])nn(-c3cccc(C)c3)n2O)cc1OC | -2.53% (inactive) |
| CC(=O)NCCc1cnc[nH]1 | -0.521% (inactive) |
| O=C(COC(=O)c1cccc([N+](=O)[O-])c1)NNC(=O)c1cccs1 | 0.0086% (inactive) |
| CC1CCC(NC(=O)c2nn(C)c3c2CS(=O)(=O)c2ccccc2-3)CC1 (configuration not stated) | -1.64% (inactive) |
| COC(=O)[C@]1(Cc2ccccc2)N[C@H](CN(C)C(=O)c2ccccc2)[C@@H]2C(=O)N(Cc3ccccc3)C(=O)[C@@H]21 | 1.64% (inactive) |
| COc1cc(/C=N/NC(=O)Cc2csc(C)n2)ccc1OCC(C)C | -0.127% (inactive) |
| O=C(C[C@@H]1C/C=C\C[C@H](Cc2ccc(F)cc2)C(=O)OC[C@H]2CCCN2C1=O)N[C@H](CO)Cc1ccccc1 | -2.42% (inactive) |
| CCNc1nc(Nc2ccc(C)c(Cl)c2)c2cnn(C)c2n1 | -0.478% (inactive) |
| OCC1CCCCN1CC(O)COC(c1ccc(F)cc1)c1ccc(F)cc1 (configuration not stated) | 0.726% (inactive) |
| CC(=O)c1cnc2nc(SCc3cccc(C)c3)nn2c1C | -1.51% (inactive) |
| O=C1N[C@@H](Cc2c[nH]c3ccccc23)C(=O)N[C@H]1Cc1ccccc1 | 1.55% (inactive) |
| Cc1nnc2ccc(-c3ccc(NS(=O)(=O)c4ccc(Cl)s4)cc3)nn12 | -1.61% (inactive) |
| CC1=NN(C(N)=S)C(=O)C1N=Nc1ccccc1C(=O)O (configuration not stated) | -0.58% (inactive) |
| CC1(C)Oc2ccc3ccc(=O)oc3c2[C@@H](O)[C@H]1O | -0.534% (inactive) |
| CCc1ccccc1N(CC(=O)N1CCCC1)S(C)(=O)=O | 1.14% (inactive) |
